Active and inactive are the calls of the source. Rule for the calls: active = hit-call score of the fitted dose curve at least 0.9, where 1 is the maximum; inactive = score below 0.9.

Read-out in this assay: Plasminogen activator inhibitor-1 (PAI1), SERPINE1 (gene 5054)
As to the kind of experiment: BSK_hDFCGF_PAI1: BioMAP Diversity Plus: hDFCGF Assay for Plasminogen activator inhibitor-1 (PAI1) Biomarker Activity (AID 2283066). Particulars: primary human foreskin fibroblasts; actives raise or lower the signal. The procedure: BSK_hDFCGF is a cell-based, multiplexed-readout assay that uses foreskin fibroblast, a human skin primary cell, with measurements taken at 24 hours after chemical dosing in a 96-well plate.BSK_hDFCGF_PAI1 is an assay component measured in the BSK_hDFCGF assay. It measures PAI-1 antibody related to regulation of gene expression using ELISA technology.Data from the assay component BSK_hDFCGF_PAI1 was analyzed into 1 assay endpoint. This assay endpoint, BSK_hDFCGF_PAI1, was analyzed with bidirectional fitting relative to DMSO as the negative control and baseline of activity. Using a type of binding reporter, gain or loss-of-signal activity can be used to understand changes in the signaling as they relate to the gene SERPINE1. Furthermore, this assay endpoint can be referred to as a primary readout, because this assay has produced multiple assay endpoints where this one serves a signaling function. To generalize the intended target to other relatable targets, this assay endpoint is annotated to the cytokine intended target family, where the subfamily is plasmogen activator inhibitor.
The levels of cell surface (or secreted, indicated by the prefix "s") biomarker endpoints were measured by ELISA. Overt cytotoxicity to cells in confluent adherent cultures (all systems other than the BT system) was assessed by measuring total protein levels using sulforhodamine B (SRB) staining in parallel cultures at the time of biomarker measurements, indicated as SRB endpoints. For proliferation assays for adherent cell types, individual cell types are cultured at sub-confluence and relative cell numbers quantified by SRB staining at time points optimized for each system (48 h: 3C and CASM3C systems; 72 h: BT and HDF3CGF systems; 96 h: SAg system). SRB was performed by staining cells with 0.1% SRB after fixation with 10% TCA and reading wells at 560 nm.Viability and proliferation of PBMC (T cells) was quantified by Alamar Blue reduction for the SAg and BT systems. For PBMC viability (referred to as PBMC Cytotoxicity within the assay endpoint names), cells were plated (75,000/well in a 96-well plate) and then chemical samples added for 1 h before addition of activators, SEB and TSST-1 (20 ng/mL final concentration each). Cells were incubated for 90 h. Then, Alamar Blue (20 uL/well) (Invitrogen, Cat DAL1100) was added for 6 h, and the plates were read with a fluorescence microplate reader at 546/580 nm (excitation/emission). For PBMC proliferation, cells were plated and activated as above but incubated for only 16 h prior to addition of Alamar Blue. Plates were read after 6 h.
As for `Nc1ccccc1N`, the result was inactive.

What is called AC50 is the concentration giving half of the maximal activity seen. In the case of `CCc1c(C(=O)NN2CCCCC2)nn(-c2ccc(Cl)cc2Cl)c1-c1ccc(Br)cc1`, the AC50 was 2.3 µM (active).

As to `Cc1ccccc1Cl`, the result was inactive. The same measure, in the same setting: the entry for `CCCCCCOCCO` is “inactive”; for `Oc1ccc2c(c1)OC[C@@H](N1CCC(O)(c3ccc(F)cc3)CC1)[C@H]2O` it is “inactive”. `O=C(O)CCCCC(=O)O`: the result was inactive. In the case of `c1cc(-c2ccncc2)ccn1`, the result was inactive. Regarding `CC=Cc1ccc(O)c(OC)c1`, the result was inactive.

For the compound `COC(=O)c1ccc(O)cc1`, the result was inactive.

`Cc1cccc([N+](=O)[O-])c1C`: the outcome was inactive. With `CC(C)(C)c1cc(O)c(C(C)(C)C)cc1O`, the outcome was inactive. Consider `Nc1nc(N)c2nc(CNc3ccc(C(=O)N[C@@H](CCC(=O)O)C(=O)O)cc3)cnc2n1`, for which the result was inactive. On to `NC(=O)Cn1c(=O)cc(CCN2CCN(c3nccc4sccc34)CC2)c2ccc(F)cc21`, for which the result was inactive.

On to `COCCOC[C@H](CC1(C(=O)NC2CCC(C(=O)O)CC2)CCCC1)C(=O)Oc1ccc2c(c1)CCC2` (stereo not given in full), for which the result was inactive. The same measure, in the same setting: the entry for `CC1(C)NC(=O)NC1=O` is “inactive”. Same read-out and setting: the entry for `Cc1nc(-c2ccc3c(c2)CCN(CCC2CCC(NC(=O)/C=C/c4ccc(F)cc4)CC2)CC3)no1` (stereo not given) is “inactive”; for `Cc1ccc(C)c(C)c1` it is “inactive”. The same measure, in the same setting: under `C=CCOC(=O)c1ccccc1C(=O)OCC=C` stands “inactive”; under `CCOC(=O)C(C)(C)Oc1ccc(Cl)cc1`, “inactive”. As for `CCCCCCCCCCCCCO`, the half-maximal activity concentration (AC50) was 12.9 µM (active). As for `Cc1cccc(C)c1O`, the result was inactive. As for `CCOC(=O)CCC(=O)OCC`, the outcome was inactive. In the case of `Cc1ccc(N(C)C)cc1`, the result was inactive. For `COc1cc(C=O)ccc1O`, the result was inactive. As for `CC(=O)OCCOCCOCCOC(C)=O`, the outcome was inactive. Turning to `CCCCCC(=O)O`, the result was inactive. As for `CNC(=O)[C@H]1O[C@@H](n2cnc3c(NCc4cc(Cl)ccc4OCc4cc(C)no4)ncnc32)[C@H](O)[C@@H]1N`, the result was inactive. On to `NCC1(Cc2noc(=O)[nH]2)CCCCC1`, for which the result was inactive. `CCCCC(CC)COC(=O)CC(C(=O)OCC(CC)CCCC)S(=O)(=O)O` (stereo not given): the AC50 is 9.12 µM (active). For the compound `CCCCCCCCCCCC(=O)OC`, the outcome was inactive. On to `NS(=O)(=O)c1cc2c(cc1Cl)NCNS2(=O)=O`, for which the outcome was inactive.

`CNCc1cc(F)ccc1Oc1ccc(Cl)c(Cl)c1`: the outcome was inactive. As for `Nc1ccc(S(=O)(=O)c2ccc(N)cc2)cc1`, the outcome was inactive. Same read-out and setting: under `CCCCN(CCCC)CCCC` stands “inactive”; under `COc1cc(S(=O)(=O)O)c(C)cc1N=Nc1c(O)ccc2cc(S(=O)(=O)O)ccc12`, “inactive”. In the case of `CN1CCCC1=O`, the outcome was inactive. For `CCCCCCCCCCC`, the result was inactive.

Regarding `COc1cc(-c2nc(NC(=O)c3cc4cc(C)cc(C)c4n3CC(=O)O)sc2CCC2CCCCC2)c(OC)cc1Cl`, the AC50 is 0.442 µM (active). On to `CCOc1ccc2c(c1)C(C)=CC(C)(C)N2`, for which the outcome was inactive. On the same count and under the same terms, the entry for `Clc1cc(Cl)c(Cl)cc1Cl` is “inactive”.

These data come from PubChem BioAssay (EPA / NIEHS).
